Screening data as filed in PubChem.
HepG2 tox – kills HepG2 cells in TGF-b inhibitor counter-screen; AID 588856; HepG2 CAGA-GFP viability, ATP luminescence, 18 h; Potency, µM (doses to about 46.1 µM), inactives show at the top dose activity change, negative = cytotoxicity, hits mostly cytotoxic; actives 0.76% (n = 410,000); note: potency is the fitted concentration of half-maximal effect
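HepG2 CAGA-GFP cells (1000/well, DMEM with 1% FBS) received compound, then TGF-beta at 500 pg/mL final, and were incubated 18 hours at 37 degrees C. Viability was read by CellTiter-Glo luminescence. Media-only wells were set as complete cell-killing and DMSO as no toxicity.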
TGFb SMAD3 inh – TGF-b pathway inhibition | HepG2 CAGA-GFP TGF-b/SMAD3 reporter, GFP fluorescence, 18 h; TGF-beta stimulated, 500 pg/mL final | Potency, µM (top dose mostly 46.1 µM), for inactives: top-dose activity, negative = inhibition, usual class: inhibitors | actives 1.2% (n = 410,000) | AID 588855; note: potency is the fitted concentration of half-maximal effect; % is set by controls: 0 for no effect and ±100 for the full control effect; nearly all actives have a fitted effect of over 65% in size
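TGF-beta reporter screen: HEPG2 CAGA-GFP, 1% FBS, 500 pg/mL TGF-beta final, 18 h; per-cell GFP summed per well; curves fitted and categorized by class.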
IL1B secr inh – inflammasome signaling inhibition, IL-1 beta readout | actives 4.7% (n = 360,000) | THP-1 LPS/ATP IL-1B secretion, AlphaLISA, 16 h; hits give low values | activity change, % at 57.5 µM | AID 743279; in the data active = activity change below about -50%; inconclusive = mostly about -30% to -49%; note: % is set by controls: 0 for no effect and ±100 for the full control effect
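Secreted IL-1B measured by AlphaLISA bead assay after 16 h compound exposure of THP-1 cells; compounds (final up to 57.5 uM) added 1 h before LPS (250 ng/mL) and ATP (1.25 mM) stimulation; lower signal means less secretion.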
TDP1 inh – blocks human tyrosyl-DNA phosphodiesterase 1. recombinant TDP1, AlphaScreen DNA substrate cleavage. Potency, µM (highest dose often 130 µM), without a hit: at the top dose activity change, negative = inhibition, usual class: inhibitors. actives 0.28% (n = 350,000); note: potency is the fitted concentration of half-maximal effect; % is set by controls: 0 for no effect and ±100 for the full control effect; nearly all actives have a fitted effect of over 40% in size
Target sequence (Q9NUW8 whole entry, looked up): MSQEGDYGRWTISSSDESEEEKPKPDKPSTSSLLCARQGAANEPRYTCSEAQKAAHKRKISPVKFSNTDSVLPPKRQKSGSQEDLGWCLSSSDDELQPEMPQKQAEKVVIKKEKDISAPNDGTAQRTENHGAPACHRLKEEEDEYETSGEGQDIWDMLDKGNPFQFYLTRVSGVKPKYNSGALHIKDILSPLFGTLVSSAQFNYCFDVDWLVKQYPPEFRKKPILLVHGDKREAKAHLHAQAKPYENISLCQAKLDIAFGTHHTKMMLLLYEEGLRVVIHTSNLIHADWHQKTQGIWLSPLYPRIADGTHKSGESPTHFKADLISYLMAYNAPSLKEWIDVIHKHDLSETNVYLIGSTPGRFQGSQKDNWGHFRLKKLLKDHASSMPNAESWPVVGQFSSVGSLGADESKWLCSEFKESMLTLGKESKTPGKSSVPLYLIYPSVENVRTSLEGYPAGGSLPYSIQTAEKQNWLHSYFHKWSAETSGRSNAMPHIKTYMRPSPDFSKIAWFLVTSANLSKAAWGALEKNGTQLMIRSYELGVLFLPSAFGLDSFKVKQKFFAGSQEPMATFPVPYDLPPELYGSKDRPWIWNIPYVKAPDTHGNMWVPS
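Steps: enzyme plus compound, 15 min RT; add biotin/phosphotyrosine-FITC oligonucleotide (15 nM final), react 5 min; add donor/acceptor beads (10 ug/ml final), 10 min; read AlphaScreen. Tdp1 at 1 nM final.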
DT40 TDP1 CPT – DT40-hTDP1 cell growth loss with CPT | chicken DT40 Tdp1-/-;hTDP1 cells + 20 nM CPT, ATP luminescence, 48 h | Potency, µM (doses to about 46.2 µM), for inactives: at the top dose activity change, negative = growth inhibition, hits mostly inhibitors | actives 12% (n = 420,000) | AID 686979; note: potency is the fitted concentration of half-maximal effect; % is set by controls: 0 for no effect and ±100 for the full control effect; nearly all actives have a fitted effect of over 55% in size
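Chicken DT40 Tdp1-/- cells complemented with human TDP1, 400 cells/well, exposed to compounds plus 20 nM camptothecin for at least 48 h at 37 C; viability read as ATP content by CellTiter-Glo luminescence.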
DT40 TDP1 no CPT – qHTS for Inhibitors of human tyrosyl-DNA phosphodiesterase 1 (TDP1): qHTS in cells in absence of CPT; DT40 Tdp1-/- hTDP1 cells, no CPT, ATP luminescence, 48 h; Potency, µM (titrated, usually from 46.2 µM), inactives show top-dose activity change, negative = growth inhibition, most hits filed as inhibitors; actives 15% (n = 420,000); note: potency is the fitted concentration of half-maximal effect; % is set by controls: 0 for no effect and ±100 for the full control effect; nearly all actives have a fitted effect of over 55% in size
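Growth of hTDP1-complemented DT40 Tdp1-knockout cells is measured by ATP luminescence after at least 48 hr compound exposure at 37 °C, with DMSO substituting for the 20 nM CPT used in the parallel screen.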
* = called active by the depositor; ? = inconclusive; · = no result shown; [ ] = dose if it differs, or a comment. An excerpt weighted towards active compounds, which were near 18% of everything screened. Unless noted, calls come from the whole dose curve; as a rule, active = well fitted curve in the direction sought with a large enough effect; inconclusive = small, poorly fitted or top-dose-only effect, or another doubt; inactive = no such curve, though single readings can be large; an effect the other way counts as inactive or inconclusive.

SMILES	HepG2 tox	TGFb SMAD3 inh	IL1B secr inh	TDP1 inh	DT40 TDP1 CPT	DT40 TDP1 no CPT
CCN1CCN(c2oc(-c3ccccc3C)nc2S(=O)(=O)c2ccccc2)CC1	-20%	13%	-30	6%	?	18µM*
CC1=C(c2ccc(Cl)cc2)[N+](=O)C(C)(C)N1[O-]	-18%	-7%	-3	-5%	16µM*	?
COc1ccc(C)cc1NC(=O)CSc1nnc(COc2ccc(C)cc2)n1Cc1ccco1	-16%	?	-2	10%	?	?
CCc1nc(Nc2ccccc2OC)c2oc3ccccc3c2n1	-35%	-18%	-54*	·	?	?
CCOC(=O)c1c(S(=O)(=O)N2CCCC(C(=O)N3CCN(c4ccccc4)CC3)C2)c(C)n(C)c1C (configuration not stated)	-1%	-30%	·	6%	15µM*	?
COC(=O)c1ccc(Nc2ncnc3c2cnn3C)cc1	-7%	-30%	·	8%	-12%	-8%
Clc1cccc(CNc2nnnn2-c2ccccc2)c1	-14%	-23%	41	3%	?	16µM*
CC(=O)N1CCN(c2ccc(NC(=O)c3ccc([N+](=O)[O-])cc3Cl)cc2)CC1	-1%	-4%	-13	·	14%	?
COc1ccc(C(=O)NC(=S)Nc2ccc(N3CCOCC3)cc2)cc1Cl	4%	-15%	-14	9%	?	21µM*
CCCCN(C)C(=O)c1ccc2c(c1)N(Cc1ccc(F)cc1)C(=O)c1ccccc1S2(=O)=O	-17%	·	·	5%	16µM*	16µM*
N[C@H]1C(O)O[C@H](CO)[C@@H](O)[C@@H]1O (some centres not stated)	-12%	-2%	16	·	-5%	3%
CCOc1ccc(-c2cc(C(=O)NCCCn3ccnc3)c3cc(Br)ccc3n2)cc1	-92%	14µM*	-99*	·	12µM*	10µM*
CCOc1ccc(N(CC)S(=O)(=O)N2CCCC(C(=O)Nc3ccc(OC)c(Cl)c3)C2)cc1 (configuration not stated)	-25%	?	·	0%	16µM*	23µM*
O=c1cc(N2CCN(c3ccc(F)cc3)CC2)[nH]c(=O)n1Cc1ccc(F)cc1	11%	-4%	12	0%	9.2µM*	8.2µM*
CCC(=O)Nc1cccc(NC(=O)c2ccc(C)cc2Cl)c1	-4%	-13%	-13	5%	-19%	-25%
COc1cc(C(=O)Nc2ccccc2OCc2cc(=O)n3cc(C)sc3n2)cc(OC)c1OC	8%	4%	·	1%	?	-17%
Cc1csc(-c2coc3cc(O)cc(C)c3c2=O)n1	-31%	-26%	20	-2%	16µM*	?
CCOC(=O)C1=C(C)N=c2s/c(=C\c3cc(OC)c(OC)c(OC)c3)c(=O)n2C1/C=C/c1ccccc1 (configuration not stated)	-13%	6%	2	-3%	-3%	?
COc1ccc(NC(=O)C2=CC(c3ccc4c(c3)OCO4)=NS(=O)(=O)N2C)cc1	-21%	-30%	·	-3%	?	?
CCN(CC)c1ccc(/C=N/NC(=O)c2ccoc2C)c(O)c1	-59%	?	144	12%	13µM*	3.3µM*
Cc1ccc(-c2csc(NC(=O)COC(=O)c3cccc(S(=O)(=O)N4CCOCC4)c3)n2)cc1	-15%	-3%	-4	7%	-23%	-19%
C/C(=N\NC(=O)c1nnn(-c2nonc2N)c1CN(C)c1ccccc1)c1ccccc1O	-22%	?	93	1%	8.2µM*	6.5µM*
CCOc1ccccc1NC(=O)c1cc2ccc3cccnc3c2[nH]1	-12%	-4%	·	-1%	17%	-20%
COc1ccc(/C=N\NC(=O)c2c(C)nc3ccc(Br)cn23)cc1	6%	-15%	75	5%	0.58µM*	0.73µM*
CNC(=O)CSc1nc2cccnc2n1-c1ccc(F)cc1	-9%	2%	1	5%	1%	-4%
SMILES	HepG2 tox	TGFb SMAD3 inh	IL1B secr inh	TDP1 inh	DT40 TDP1 CPT	DT40 TDP1 no CPT
Cc1cc(-n2ccnc(NCCc3ccc(S(N)(=O)=O)cc3)c2=O)ccc1Br	-19%	?	·	8%	?	26µM*
CC(C)Cn1c(-c2ccc(Br)cc2)c[nH]c1=S	-30%	?	-10	5%	16µM*	15µM*
Cc1nc(N2CCN(C)CC2)c2c(C)c(C(=O)Nc3ccc(C)c(F)c3)sc2n1	-60%	-28%	-60*	0%	16µM*	?
O=[N+]([O-])c1cccc(S(=O)(=O)Nc2ccc(S(=O)(=O)Nc3nccs3)cc2)c1	-7%	?	15	·	-8%	-1%
COC(=O)NC(NC(=S)Nc1ccccc1OC)C(Cl)(Cl)Cl (configuration not stated)	11%	12%	5	3%	8%	-10%
COc1ccc(N(CC(=O)NCc2ccccc2)S(=O)(=O)c2c(C)n[nH]c2C)cc1	-35%	0%	-26	2%	21µM*	-3%
Cc1cccc(OCC(O)CN2CCOCC2)c1 (configuration not stated)	9%	4%	-15	·	3%	5%
Cc1ccc(N=c2oc3cc(O)ccc3cc2C(N)=O)cc1	-29%	14%	?	5%	8.2µM*	7.3µM*
CN(C(=O)Nc1ccc(Cl)cc1Cl)[C@H]1c2cc(Br)ccc2OC[C@H]1CO	-12%	?	-73*	0%	?	-18%
CC(=O)Nc1cccc(NC(=O)CSc2ccc(-c3ccccn3)nn2)c1	-20%	-13%	115	5%	?	?
COc1ccccc1Cc1c(-c2ccc(Cl)cc2)nc2ccc(Br)cn12	-3%	?	3	·	21µM*	?
CCOC(=O)c1cc(S(=O)(=O)N2CCC(C)CC2)cn1C	-25%	-30%	18	2%	?	-32%
CCN1C(=O)c2ccccc2Sc2ccc(NC(=O)Nc3cc(C)cc(C)c3)cc21	-30%	6.3µM*	·	6%	12µM*	6.5µM*
Cc1c(C(=O)OCc2ccccc2)[nH]c2c1C(=O)CC(c1ccc(N(C)C)cc1)C2 (configuration not stated)	-17%	-16%	·	2%	?	-18%
CCNC(=O)C1(C)CCCN(Cc2csc(-c3ccccc3)n2)C1 (configuration not stated)	-1%	-4%	16	·	?	?
CN(C(=O)CSc1nc2c(c(=O)[nH]1)CCCC2)c1ccccc1	-5%	-12%	·	9%	9.2µM*	-28%
COc1ccccc1N1CCN(C(=O)c2sc3nc(-c4ccccc4)cn3c2C)CC1	-4%	2%	-76*	2%	16µM*	18µM*
